# From PubChem BioAssay (Tox21)
# Inconclusive results are not listed. Entries that show only a call come without a potency. Active and inactive are the calls of the source. Unless noted, the call rests on the fitted dose curve; in most records, active means well fitted curve in the direction sought with a large enough effect in the repeat runs; inconclusive means weak or mixed curves; inactive means no such curve, though single readings can be large; an effect the other way counts as inactive or inconclusive.
# Key:
# [1] = tested on: thyroid hormone receptor (rat, GH3 cells); assay: qHTS assay to identify small molecule agonists of the thyroid receptor (TR) signaling pathway (AID 743066; calls by dose curve)
# [2] = target: Estrogen receptor (Homo sapiens) (UniProt P03372); assay: qHTS assay to identify small molecule antagonists of the estrogen receptor alpha (ER-alpha) signaling pathway (AID 743069; active means well fitted curve in the direction sought with a large enough effect in the signal ratio in the repeat runs, not every such curve was filed as active; the % refers to the signal ratio)
# Sequence of Estrogen receptor (Homo sapiens) (P03372 whole entry, looked up): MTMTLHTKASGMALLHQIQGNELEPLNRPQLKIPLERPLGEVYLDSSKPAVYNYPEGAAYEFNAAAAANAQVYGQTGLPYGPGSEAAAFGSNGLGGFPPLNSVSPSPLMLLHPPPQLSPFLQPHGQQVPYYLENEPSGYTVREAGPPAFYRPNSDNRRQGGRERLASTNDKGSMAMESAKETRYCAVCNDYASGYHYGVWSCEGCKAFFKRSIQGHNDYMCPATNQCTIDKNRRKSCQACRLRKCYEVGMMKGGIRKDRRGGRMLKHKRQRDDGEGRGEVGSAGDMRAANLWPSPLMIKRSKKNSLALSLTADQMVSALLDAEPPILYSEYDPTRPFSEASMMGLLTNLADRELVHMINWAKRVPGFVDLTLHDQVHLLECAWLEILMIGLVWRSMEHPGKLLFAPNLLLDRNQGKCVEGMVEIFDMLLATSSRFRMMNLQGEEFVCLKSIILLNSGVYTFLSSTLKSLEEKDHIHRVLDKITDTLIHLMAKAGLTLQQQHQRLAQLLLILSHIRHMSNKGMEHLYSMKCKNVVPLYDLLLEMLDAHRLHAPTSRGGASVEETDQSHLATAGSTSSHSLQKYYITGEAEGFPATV
# Outline: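 HEK293 ER-alpha-UAS-bla GripTite cells, held overnight in 2% charcoal-stripped FBS, 5,000 cells/well, preincubated 4 h, then compound plus 17beta-estradiol for 18 h at 37C. Beta-lactamase read by LiveBLAzer B/G FRET substrate, 2 h at room temperature.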
# [3] = qHTS assay to identify small molecule antagonists of the estrogen receptor alpha (ER-alpha) signaling pathway - cell viability counter screen (AID 743074; calls by dose curve;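 further: HEK293 cells carrying ER-alpha-UAS-bla reporter stimulated with 17beta-estradiol; nearly all actives have a fitted effect of over 45% in size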)
# [4] = target: Estrogen receptor (Homo sapiens) (UniProt P03372); assay: qHTS assay to identify small molecule agonists of the estrogen receptor alpha (ER-alpha) signaling pathway (AID 743075; calls by dose curve)
# [5] = qHTS assay to identify small molecule antagonists of the estrogen receptor alpha (ER-alpha) signaling pathway using the BG1 cell line - cell viability counter screen (AID 743081);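 further: compound given together with 17beta-estradiol as the ER stimulus; series mostly up to about 70 µM; nearly all actives have a fitted effect of over 45% in size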
# Aromatase (Homo sapiens) = Aromatase (Homo sapiens) (UniProt P11511); assay: qHTS assay to identify aromatase inhibitors (AID 743083); further: series mostly up to about 70 µM; nearly all actives have a fitted effect of over 55% in size
# Sequence of Aromatase (Homo sapiens) (P11511 whole entry, looked up): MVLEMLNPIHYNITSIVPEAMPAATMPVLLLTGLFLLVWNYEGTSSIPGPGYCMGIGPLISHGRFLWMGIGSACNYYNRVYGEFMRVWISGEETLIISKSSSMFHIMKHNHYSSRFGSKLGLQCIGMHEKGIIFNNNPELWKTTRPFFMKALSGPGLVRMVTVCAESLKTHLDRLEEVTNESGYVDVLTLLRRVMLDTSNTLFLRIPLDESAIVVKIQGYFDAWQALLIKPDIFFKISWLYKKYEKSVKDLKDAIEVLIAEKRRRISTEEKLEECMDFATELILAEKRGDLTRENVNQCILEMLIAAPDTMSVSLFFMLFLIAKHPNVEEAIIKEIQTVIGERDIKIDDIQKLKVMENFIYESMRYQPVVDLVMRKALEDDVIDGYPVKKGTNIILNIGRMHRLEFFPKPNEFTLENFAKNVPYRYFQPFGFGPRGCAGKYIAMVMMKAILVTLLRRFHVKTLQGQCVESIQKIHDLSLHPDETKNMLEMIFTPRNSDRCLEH
# [6] = qHTS assay to identify aromatase inhibitors - cell viability counter screen (AID 743084);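 further: cells stimulated with testosterone during compound exposure; nearly all actives have a fitted effect of over 55% in size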
# [7] = target: Aryl hydrocarbon receptor (Homo sapiens) (UniProt P35869); assay: qHTS assay to identify small molecule that activate the aryl hydrocarbon receptor (AhR) signaling pathway (AID 743085); further: nearly all actives have a fitted effect of over 15% in size; further: potency means the concentration at half of the fitted maximal effect;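 on activation: HG2L7.5c1 human HepG2 liver cells with stably integrated DRE-driven firefly reporter; series mostly up to about 70 µM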
# Sequence of Aryl hydrocarbon receptor (Homo sapiens) (P35869 whole entry, looked up): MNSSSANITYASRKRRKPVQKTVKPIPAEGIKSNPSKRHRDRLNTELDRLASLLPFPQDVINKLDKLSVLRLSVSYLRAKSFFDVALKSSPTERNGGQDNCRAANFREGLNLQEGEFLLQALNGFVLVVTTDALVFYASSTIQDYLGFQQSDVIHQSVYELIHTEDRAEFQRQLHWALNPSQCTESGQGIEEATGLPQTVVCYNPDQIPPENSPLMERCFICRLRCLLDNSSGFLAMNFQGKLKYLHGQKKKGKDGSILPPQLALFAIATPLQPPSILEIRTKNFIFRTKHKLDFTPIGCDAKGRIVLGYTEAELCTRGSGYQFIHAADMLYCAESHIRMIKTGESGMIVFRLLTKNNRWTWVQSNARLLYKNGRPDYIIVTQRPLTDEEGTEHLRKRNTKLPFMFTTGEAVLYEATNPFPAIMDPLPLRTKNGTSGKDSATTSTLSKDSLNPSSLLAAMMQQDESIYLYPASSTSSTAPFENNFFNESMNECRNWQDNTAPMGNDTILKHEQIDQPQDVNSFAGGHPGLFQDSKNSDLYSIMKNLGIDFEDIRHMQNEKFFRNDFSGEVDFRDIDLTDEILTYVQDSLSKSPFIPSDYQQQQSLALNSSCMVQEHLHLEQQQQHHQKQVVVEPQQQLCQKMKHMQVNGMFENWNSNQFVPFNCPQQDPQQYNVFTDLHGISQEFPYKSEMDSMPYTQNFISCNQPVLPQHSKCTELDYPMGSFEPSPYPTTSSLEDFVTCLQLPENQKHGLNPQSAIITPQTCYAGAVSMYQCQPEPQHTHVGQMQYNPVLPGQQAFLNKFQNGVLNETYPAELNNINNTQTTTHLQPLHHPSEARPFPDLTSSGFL
# Outline: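 Compounds were tested in HepG2 hepatocellular carcinoma cells harbouring a stably integrated luciferase gene under control of 20 DREs. Increased reporter signal after 24 h treatment at 37C was taken as AhR activation.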
# [8] = qHTS assay to identify small molecule that activate the aryl hydrocarbon receptor (AhR) signaling pathway - cell viability counter screen (AID 743086);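 further: HepG2 liver cells carrying the AhR DRE luciferase reporter; series mostly up to about 70 µM; nearly all actives have a fitted effect of over 45% in size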
# Outline: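 HepG2-AhR-luc (HG2L7.5c1) cells, 4000/well, treated 24 h at 37 C with compound; viability measured as CellTiter-Fluor fluorescence after 30 min in the same wells as the luciferase read.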
# [9] = target: Peroxisome proliferator-activated receptor gamma (Homo sapiens) (UniProt P37231); assay: qHTS assay to identify small molecule antagonists of the peroxisome proliferator-activated receptor gamma (PPARg) signaling pathway (AID 743191; calls by dose curve; further: nearly all actives have a fitted effect of over 30% in size; further: potency means the concentration at half of the fitted maximal effect; on ratio activity, negative = inhibition: series mostly up to about 63 µM)
# Sequence of Peroxisome proliferator-activated receptor gamma (Homo sapiens) (P37231 whole entry, looked up): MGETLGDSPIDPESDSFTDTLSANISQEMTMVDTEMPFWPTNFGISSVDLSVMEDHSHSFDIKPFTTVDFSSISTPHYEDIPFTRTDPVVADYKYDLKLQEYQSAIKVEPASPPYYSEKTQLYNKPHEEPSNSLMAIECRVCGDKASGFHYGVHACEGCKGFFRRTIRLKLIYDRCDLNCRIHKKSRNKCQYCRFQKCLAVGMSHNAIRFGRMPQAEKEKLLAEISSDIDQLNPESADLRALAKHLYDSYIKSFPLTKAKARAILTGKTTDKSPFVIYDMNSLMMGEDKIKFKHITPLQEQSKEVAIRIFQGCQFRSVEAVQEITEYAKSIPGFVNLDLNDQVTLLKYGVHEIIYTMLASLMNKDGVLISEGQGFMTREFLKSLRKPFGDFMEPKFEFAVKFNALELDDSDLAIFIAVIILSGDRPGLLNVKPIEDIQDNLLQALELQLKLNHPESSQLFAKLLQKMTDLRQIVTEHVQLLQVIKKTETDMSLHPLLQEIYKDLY
# Outline: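 GeneBLAzer PPARg UAS-bla HEK293H cells, 5 h post-plating, exposed to compounds 17 h at 37C. LiveBLAzer B/G FRET substrate added for 1 h at room temperature; beta-lactamase reporter read by fluorescence intensity.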
# [10] = qHTS assay to identify small molecule antagonists of the peroxisome proliferator-activated receptor gamma (PPARg) signaling pathway - cell viability counter screen (AID 743194); further: nearly all actives have a fitted effect of over 55% in size
# Outline: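 Cytotoxicity counter screen in PPARg-bla HEK293H cells, same wells as reporter assay. Compounds plus 50 nM rosiglitazone (final) for 17 h at 37 C, then viability read by CellTiter-Glo luminescence.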
# [11] = qHTS assay for small molecule agonists of the antioxidant response element (ARE) signaling pathway - cell viability counter screen (AID 743203; calls by dose curve; further: nearly all actives have a fitted effect of over 55% in size)
# Outline: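 Seeded at 2,000 cells/well, ARE-bla HepG2 cells were incubated 5 hrs before compound addition. After 16 hrs of treatment at 37C with 5% CO2, CellTiter-Glo reagent was added and luminescence read 30 min later.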
# [12] = qHTS assay for small molecule activators of the heat shock response signaling pathway - cell viability counter screen (AID 743209); further: nearly all actives have a fitted effect of over 50% in size
# Outline: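 First, HSE-bla HeLa cells were seeded at 1500 cells/well and kept overnight at 37 C. Next, compounds were pinned in and incubated 5 h. After the FRET substrate step, CellTiter-Glo was added and luminescence read 30 min later.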
# [13] = qHTS assay to identify small molecule antagonists of the thyroid receptor (TR) signaling pathway (AID 743065)
# Outline: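 GH3.TRE-Luc rat pituitary cells (two TREs driving luciferase) were dosed with compound, then stimulated with 1 nM T3 (final) for 23.5 h at 37 C. ONE-Glo luminescence was the read-out, with CellTiter-Fluor fluorescence as the cytotoxicity counter-screen.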
# [14] = target: Peroxisome proliferator-activated receptor gamma (Homo sapiens) (UniProt P37231); assay: qHTS assay to identify small molecule agonists of the peroxisome proliferator-activated receptor gamma (PPARg) signaling pathway (AID 743094; active means well fitted activation curve with a large enough effect in the signal ratio in the repeat runs, not every such curve was filed as active; the % refers to the signal ratio)
# Outline: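 Quantitative HTS agonist mode: stable HEK293H line with UAS-beta-lactamase reporter under PPARg control, 17 h compound exposure at 37C, fluorescence after 1 h FRET substrate loading at room temperature.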
# [15] = qHTS assay for small molecule agonists of the antioxidant response element (ARE) signaling pathway (AID 743202; active means well fitted activation curve with a large enough effect in the signal ratio in the repeat runs, not every such curve was filed as active; the % refers to the signal ratio; further: potency means the concentration at half of the fitted maximal effect)
# Outline: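 ARE-bla HepG2 cells (beta-lactamase reporter under the antioxidant response element), plated 5 hours, then exposed to compounds 16 hours at 37 C. LiveBLAzer B/G FRET substrate added for 2 hours at room temperature; fluorescence intensity read.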
# [16] = qHTS assay for small molecule activators of the heat shock response signaling pathway (AID 743210; active means well fitted activation curve with a large enough effect in the signal ratio in the repeat runs, with a control signal flat, not every such curve was filed as active; the % refers to the signal ratio; further: series mostly up to about 63 µM)
# Outline: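 HSE-bla HeLa cells (beta-lactamase reporter under heat shock response elements), plated overnight, then exposed to compounds 5 h at 37 C; LiveBLAzer B/G FRET substrate added, 2.5 h at room temperature, fluorescence intensity read.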
# [17] = target: Estrogen receptor (Homo sapiens) (UniProt P03372); assay: qHTS assay to identify small molecule agonists of the estrogen receptor alpha (ER-alpha) signaling pathway using the BG1 cell line (AID 743079); further: nearly all actives have a fitted effect of over 20% in size
# [18] = qHTS assay to identify small molecule antagonists of the estrogen receptor alpha (ER-alpha) signaling pathway using the BG1 cell line (AID 743080; calls by dose curve;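 further: BG1 cells stimulated with 17beta-estradiol alongside compound; series mostly up to about 70 µM; nearly all actives have a fitted effect of over 25% in size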)
# Outline: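 After 5 days in phenol-red-free 10% charcoal-stripped FBS medium, BG1-Luc-4E2 cells were seeded, left 24 h at 37 C, co-treated with compounds and 17beta-estradiol for 21.5 h, then assayed for viability and luciferase.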
smiles,measurement,setting,value
CCCN1C[C@H](CSC)C[C@@H]2c3cccc4[nH]cc(c34)C[C@H]21,outcome,[1],inactive
same,outcome,[2],inactive
same,outcome,[3],inactive
same,outcome,[4],inactive
same,outcome,[5],inactive
same,Potency,Aromatase (Homo sapiens),inactive
same,Potency,[6],inactive
same,Potency,[7],inactive
same,Potency,[8],inactive
same,Potency,[9],inactive
same,outcome,[10],inactive
same,outcome,[11],inactive
same,outcome,[12],inactive
C=C(C)C(=O)OCCN(CC)CC,Potency,[13],inactive
same,outcome,[1],inactive
same,outcome,[3],inactive
same,outcome,[5],inactive
same,Potency,Aromatase (Homo sapiens),inactive
same,Potency,[6],inactive
same,Potency,[7],inactive
same,Potency,[8],inactive
same,outcome,[14],inactive
same,outcome,[10],inactive
same,Potency,[15],inactive
same,outcome,[11],inactive
Cc1ccc2ccc(Cl)cc2n1,Potency,[9],inactive
same,outcome,[10],inactive
same,Potency,[15],inactive
same,outcome,[11],inactive
same,outcome,[12],inactive
CCn1ccc(NS(=O)(=O)c2ccc(N)cc2)nc1=O,outcome,[10],inactive
same,outcome,[11],inactive
same,outcome,[12],inactive
same,outcome,[16],inactive
CC1=C(C(=O)O)N2C(=O)[C@@H](NC(=O)[C@H](N)c3ccc(O)cc3)[C@H]2SC1,outcome,[3],inactive
same,outcome,[5],inactive
same,Potency,Aromatase (Homo sapiens),inactive
same,Potency,[6],inactive
same,Potency,[7],inactive
same,Potency,[8],inactive
same,outcome,[10],inactive
same,outcome,[11],inactive
same,outcome,[12],inactive
same,outcome,[16],inactive
COc1cc2c(cc1OC)[C@@H]1CC(=O)[C@@H](CC(C)C)CN1CC2,Potency,[13],inactive
same,outcome,[1],inactive
same,outcome,[2],inactive
same,outcome,[4],inactive
same,Potency,[17],inactive
same,Potency,[18],inactive
same,outcome,[5],inactive
same,Potency,[6],inactive
same,outcome,[14],inactive
same,Potency,[9],inactive
same,outcome,[10],inactive
same,outcome,[11],inactive
same,outcome,[12],inactive
CNS(=O)(=O)CCc1ccc2[nH]cc(C3CCN(C)CC3)c2c1,Potency,[13],inactive
same,outcome,[1],inactive
same,outcome,[2],inactive
same,outcome,[4],inactive
same,Potency,[17],inactive
same,Potency,[18],inactive
same,outcome,[5],inactive
same,Potency,Aromatase (Homo sapiens),inactive
same,Potency,[6],inactive
same,Potency,[7],inactive
same,Potency,[8],inactive
same,outcome,[14],inactive
same,outcome,[10],inactive
same,outcome,[12],inactive
same,outcome,[16],inactive
Oc1ccccc1-c1nnco1,outcome,[10],inactive
same,outcome,[11],inactive
same,outcome,[12],inactive
N[C@@H](CCC(=O)N[C@@H](CS)C(=O)NCC(=O)O)C(=O)O,outcome,[3],inactive
same,outcome,[5],inactive
same,Potency,Aromatase (Homo sapiens),inactive
same,Potency,[6],inactive
same,Potency,[7],inactive
same,outcome,[10],inactive
same,outcome,[12],inactive
same,outcome,[16],inactive
O=C1CC(c2ccc(Cl)cc2)CC(=O)N1,Potency,[9],inactive
same,outcome,[10],inactive
same,outcome,[11],inactive
same,outcome,[12],inactive
same,outcome,[16],inactive
CCOCCOC(=O)/C=C/c1ccc(OC)cc1,Potency,[9],inactive
same,outcome,[10],inactive
same,outcome,[16],inactive
CC(C)C(=O)OCc1cccc(OC(=O)[C@@H]2N3C(=O)[C@@H](NC(=O)Cc4ccccc4)[C@H]3SC2(C)C)c1,Potency,[9],inactive
same,outcome,[10],inactive
same,outcome,[11],inactive
same,outcome,[16],inactive
O=C(OCC(O)CO)c1ccccc1Nc1ccnc2c(C(F)(F)F)cccc12 (centres undefined),Potency,[9],16.8 µM (active)
same,outcome,[10],inactive
same,Potency,[15],26.6 µM (active)
same,outcome,[11],inactive
same,outcome,[12],inactive
same,outcome,[16],inactive
CN1CCN(CC(=O)N2c3ccccc3C(=O)Nc3cccnc32)CC1,outcome,[2],inactive
same,outcome,[3],inactive
same,outcome,[4],inactive
same,Potency,[17],inactive
same,Potency,[18],inactive
same,outcome,[5],inactive
same,Potency,Aromatase (Homo sapiens),inactive
same,Potency,[7],inactive
same,Potency,[8],inactive
same,outcome,[14],inactive
same,"ratio activity, negative = inhibition",[9],0.895% [at 5.95 µM] (inactive)
same,"activity change, negative = cytotoxicity",[10],4.99% [at 5.95 µM] (inactive)
same,activation,[15],3.2% [at 8.36 µM] (inactive)
same,"viability change, negative = cytotoxic",[11],1.72% [at 8.36 µM] (inactive)
same,activation,[16],-0.267% [at 5.95 µM] (inactive)
CC(C)=CCOC(=O)c1ccccc1,Potency,[13],inactive
same,outcome,[1],inactive
same,outcome,[3],inactive
same,outcome,[5],inactive
same,Potency,[8],inactive
same,outcome,[10],inactive
same,outcome,[12],inactive
CC(C)(C)c1nnc(NS(=O)(=O)c2ccc(N)cc2)s1,outcome,[10],inactive
same,Potency,[15],inactive
same,outcome,[11],inactive
same,outcome,[12],inactive
Cc1ccccc1OCC(O)CO (centres undefined),Potency,[13],inactive
same,outcome,[1],inactive
same,outcome,[5],inactive
same,Potency,Aromatase (Homo sapiens),inactive
same,Potency,[6],inactive
same,Potency,[7],inactive
same,Potency,[8],inactive
same,outcome,[14],inactive
same,Potency,[9],inactive
same,outcome,[10],inactive
same,outcome,[11],inactive
same,outcome,[12],inactive
same,outcome,[16],inactive
C[C@H](CCC(=O)O)[C@H]1CC[C@H]2[C@@H]3C(=O)C[C@@H]4CC(=O)CC[C@]4(C)[C@H]3CC(=O)[C@]12C,outcome,[1],inactive
same,outcome,[2],inactive
same,outcome,[3],inactive
same,outcome,[4],inactive
same,Potency,[17],inactive
same,Potency,[18],inactive
same,outcome,[5],inactive
same,Potency,Aromatase (Homo sapiens),inactive
same,Potency,[6],inactive
same,Potency,[7],inactive
same,Potency,[8],inactive
same,outcome,[14],inactive
same,Potency,[9],inactive
same,outcome,[10],inactive
same,Potency,[15],inactive
same,outcome,[11],inactive
same,outcome,[12],inactive
same,outcome,[16],inactive
CC(C)CCCCOC(=O)c1ccccc1C(=O)OCCCCC(C)C,Potency,[13],inactive
same,outcome,[1],inactive
same,outcome,[3],inactive
same,outcome,[5],inactive
same,Potency,Aromatase (Homo sapiens),inactive
same,Potency,[7],inactive
same,Potency,[8],inactive
same,outcome,[14],inactive
same,Potency,[9],inactive
same,outcome,[10],inactive
same,outcome,[11],inactive
same,outcome,[12],inactive
same,outcome,[16],inactive
Cc1ccccc1C(=O)Nc1ccc(C(=O)N2CCCC(N(C)C)c3ccccc32)cc1 (centres undefined),outcome,[10],inactive
same,outcome,[11],inactive
same,outcome,[16],inactive
CCCCNC1CC(C)(C)NC(C)(C)C1,outcome,[1],inactive
same,outcome,[2],inactive
same,outcome,[3],inactive
same,outcome,[4],inactive
same,Potency,[17],inactive
same,Potency,[18],inactive
same,Potency,Aromatase (Homo sapiens),inactive
same,Potency,[6],inactive
same,Potency,[7],inactive
same,Potency,[8],inactive
same,outcome,[14],inactive
same,Potency,[9],inactive
same,Potency,[15],inactive
same,outcome,[11],inactive
same,outcome,[12],inactive
same,outcome,[16],inactive
COC(=O)c1ccccc1C(=O)c1ccc(OCCN2CCCCC2)cc1,outcome,[1],inactive
same,outcome,[2],inactive
same,outcome,[3],inactive
same,outcome,[4],inactive
same,Potency,[17],inactive
same,Potency,[18],inactive
same,outcome,[5],inactive
same,Potency,Aromatase (Homo sapiens),inactive
same,Potency,[6],inactive
same,Potency,[7],inactive
same,Potency,[8],inactive
same,outcome,[14],inactive
same,outcome,[10],inactive
same,Potency,[15],inactive
same,outcome,[11],inactive
same,outcome,[12],inactive
same,outcome,[16],inactive
COc1ccc2nc(SCc3ncc(C)c(OC)c3C)[nH]c2c1,Potency,[9],inactive
same,outcome,[10],inactive
same,outcome,[11],inactive
same,outcome,[12],inactive
COc1cc(N)ccc1C,Potency,[13],inactive
same,outcome,[1],inactive
same,outcome,[3],inactive
same,outcome,[5],inactive
same,Potency,[8],inactive
same,outcome,[11],inactive
same,outcome,[12],inactive
same,outcome,[16],inactive
CC(C)OC(=O)CCCCC(=O)OC(C)C,outcome,[1],inactive
same,outcome,[3],inactive
same,outcome,[4],inactive
same,Potency,[17],inactive
same,Potency,[18],inactive
same,outcome,[5],inactive
same,Potency,[6],inactive
same,Potency,[7],54.6 µM (active)
same,Potency,[8],inactive
same,outcome,[14],inactive
same,outcome,[10],inactive
same,Potency,[15],30.7 µM (active)
same,outcome,[11],inactive
same,outcome,[16],inactive
C[C@@H]1O[C@@H](O[C@@H]2[C@@H](O)[C@H](OCCc3ccc(O)c(O)c3)O[C@H](CO[C@@H]3O[C@H](CO)[C@@H](O)[C@H](O)[C@H]3O)[C@H]2OC(=O)/C=C/c2ccc(O)c(O)c2)[C@H](O)[C@H](O)[C@H]1O,Potency,[13],inactive
same,outcome,[1],inactive
same,outcome,[3],inactive
same,Potency,Aromatase (Homo sapiens),inactive
same,Potency,[6],inactive
same,Potency,[8],inactive
same,outcome,[14],inactive
same,Potency,[9],inactive
same,outcome,[10],inactive
same,outcome,[12],inactive
same,outcome,[16],inactive
